Reference: the supplement of paper PMC7695840
Structures can show the parent of a compound that is named as a salt.

Test system: Staphylococcus aureus MW2 delta-mecA (mecA-)
Assay: normalized GFP fluorescence (growth of mecA- strain) (fraction of control range); higher = more growth of mecA- strain
Conditions: compound concentration: 150 uM; cefoxitin: subinhibitory; fluorescent label: GFP
Summary of the method: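 Pre-induced S. aureus MW2 cells with the gene (DsRed) and without it (GFP) were mixed 1:1 in LB holding a subinhibitory antibiotic dose set daily and grown on 150 μM compound (1.5% DMSO) in 1536-well plates, single replicate, for 20 h at 37 °C. DsRed (540/590) and GFP (485/520) readings were scaled per plate between single-strain control medians. Plates with high untreated ratios and rows with DsRed/GFP >10 were excluded.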

Row | Compound | normalized GFP fluorescence
1 | COC(=O)C1=C(C)NC(C)=C(C(=O)OC)C1c1ccccc1[N+](=O)[O-] | 0.0465
2 | O=S(=O)(O)CCS | 0.0478
3 | CNS(=O)(=O)Cc1ccc2[nH]cc(CCN(C)C)c2c1 | 0.345
4 | CCOC(=O)[C@H](CCc1ccccc1)N[C@H]1CS[C@H](c2cccs2)CN(CC(=O)O)C1=O [Temocapril HCl] | 0.372
5 | Cc1cn[nH]c1 | 0.665
6 | Nc1c2c(nc3ccccc13)CCCC2 | 0.414
7 | CCCNCC(O)COc1ccccc1C(=O)CCc1ccccc1 (centres undefined) | 0.19
8 | Cc1cc(C#N)cc(C)c1Oc1nc(Nc2ccc(C#N)cc2)nc(N)c1Br [Etravirine (TMC125)] | 0.423
9 | CNC(=C[N+](=O)[O-])NCCSCc1ccc(CN(C)C)o1 | 0.32
10 | CN1C2=CC(=O)/C(=N\NC(N)=O)C=C2CC1S(=O)(=O)O (centres undefined) [Carbazochrome sodium sulfonate] | 0.171
11 | Cc1ncc([N+](=O)[O-])n1CC(C)O (centres undefined) [Secnidazole (Flagentyl)] | 0.266
12 | CC(C)(C)NC(=O)[C@H]1CC[C@H]2[C@@H]3CC[C@H]4NC(=O)C=C[C@]4(C)[C@H]3CC[C@]12C | 0.27
13 | CCCN(CCC)S(=O)(=O)c1ccc(C(=O)O)cc1 | 0.462
14 | CO[C@H]1C[C@@H]2CC[C@@H](C)[C@@](O)(O2)C(=O)C(=O)N2CCCC[C@H]2C(=O)O[C@H]([C@H](C)C[C@@H]2CC[C@@H](OCCO)[C@H](OC)C2)CC(=O)[C@H](C)/C=C(\C)[C@@H](O)[C@@H](OC)C(=O)[C@H](C)C[C@H](C)/C=C/C=C/C=C/1C [Everolimus (RAD001)] | -0.00462
15 | CNCCC(Oc1ccc(C(F)(F)F)cc1)c1ccccc1 (centres undefined) | -0.00367
16 | NC(=O)c1ncn([C@@H]2O[C@H](CO)[C@@H](O)[C@H]2O)c1N [Acadesine] | 0.499
17 | CN(C)CCOc1ccc(/C(=C(/CCCl)c2ccccc2)c2ccccc2)cc1 | 0.000588
18 | CC#CCn1c(N2CCC[C@@H](N)C2)nc2c1c(=O)n(Cc1nc(C)c3ccccc3n1)c(=O)n2C | 0.315
19 | CC(=O)O[C@]1(C(C)=O)CC[C@H]2[C@@H]3C=C(Cl)C4=CC(=O)CC[C@]4(C)[C@H]3CC[C@@]21C | 0.23
20 | C[C@@H]1[C@H](O)[C@@H](C)/C=C/C=C/C=C/C=C/C=C/C=C/C=C/[C@H](O[C@@H]2O[C@H](C)[C@@H](O)[C@H](N)[C@@H]2O)C[C@@H]2O[C@](O)(C[C@@H](O)C[C@@H](O)[C@H](O)CC[C@@H](O)C[C@@H](O)CC(=O)O[C@H]1C)C[C@H](O)[C@H]2C(=O)O | 0.269

Row | Compound | normalized GFP fluorescence
21 | O=C(O)CCNC(=O)c1ccc(/N=N/c2ccc(O)c(C(=O)O)c2)cc1 | 0.565
22 | CCOC(=O)[C@H](CCc1ccccc1)N[C@H]1CCc2ccccc2N(CC(=O)O)C1=O | -0.00401
23 | O=C1C(CC[S+]([O-])c2ccccc2)C(=O)N(c2ccccc2)N1c1ccccc1 (centres undefined) | 0.525
24 | CC(=O)OCC(=O)[C@@]1(O)CC[C@H]2[C@@H]3CCC4=CC(=O)CC[C@]4(C)[C@H]3[C@@H](O)C[C@@]21C | 0.58
25 | Nc1c(Br)cc(Br)cc1CN[C@H]1CC[C@H](O)CC1 [Ambroxol HCl] | 0.21
26 | Cc1cc(O)cc(C)c1Cl | 0.0289
27 | CC1(C)O[C@@H]2C[C@H]3[C@@H]4CCC5=CC(=O)C=C[C@]5(C)[C@@]4(F)[C@@H](O)C[C@]3(C)[C@]2(C(=O)CO)O1 | 0.603
28 | N[C@@H](CC(=O)N1CCn2c(nnc2C(F)(F)F)C1)Cc1cc(F)c(F)cc1F | 0.306
29 | CCOC(=O)[C@H](CCc1ccccc1)N[C@@H](C)C(=O)N1Cc2cc(OC)c(OC)cc2C[C@H]1C(=O)O [Moexipril HCl] | 0.373
30 | C=C(c1ccc(C(=O)O)cc1)c1cc2c(cc1C)C(C)(C)CCC2(C)C [Bexarotene] | 0.666
31 | Clc1ccc(C(c2ccccc2Cl)C(Cl)Cl)cc1 (centres undefined) | 0.148
32 | C[C@@H]1O[C@@H](OC[C@H]2O[C@@H](Oc3c(-c4ccc(OCCO)c(OCCO)c4)oc4cc(OCCO)cc(O)c4c3=O)[C@H](O)[C@@H](O)[C@@H]2O)[C@H](O)[C@H](O)[C@H]1O [Troxerutin] | 0.934
33 | NC[C@H](O)c1ccc(O)c(O)c1 | 0.502
34 | CCN(CCCCOC(=O)c1ccc(OC)c(OC)c1)C(C)Cc1ccc(OC)cc1 (centres undefined) | 0.41
35 | C[C@H]1[C@H](NC(=O)/C(=N\OC(C)(C)C(=O)O)c2csc(N)n2)C(=O)N1S(=O)(=O)O [Aztreonam (Azactam, Cayston)] | 0.136
36 | CCN(CC)C(=O)/C(C#N)=C/c1cc(O)c(O)c([N+](=O)[O-])c1 [Entacapone] | 0.111
37 | O=C(NCC(O)CO)c1c(I)c(C(=O)NCC(O)CO)c(I)c(N(CCO)C(=O)CO)c1I (centres undefined) | 0.368
38 | CCCCCC(=O)O[C@]1(C(C)=O)CC[C@H]2[C@@H]3CCC4=CC(=O)CC[C@]4(C)[C@H]3CC[C@@]21C | 0.34
39 | Cc1cn([C@H]2C=C[C@@H](CO)O2)c(=O)[nH]c1=O | 0.779
